SMILES strings stand for the structures. Inconclusive results are not listed. Calls of active or inactive are those of the source. Calls come from the whole dose curve; as a rule, active = well fitted inhibition curve with a large enough effect; inconclusive = small, poorly fitted or top-dose-only effect; inactive = flat fitted curve, though single readings scatter.

The target of the assay is Luciferin 4-monooxygenase (Photinus pyralis) (UniProt P08659). Description: FLuc inhibitory activity for the follow-up compounds in a biochemical assay with Km concentrations of substrate and 500microM CoASH. The settings on record: purified FLuc, Km substrates + 500 uM CoASH, luminescence; series mostly up to 57.5 µM. From the text: NCGC Assay Overview: Firefly (Photinus pyralis) luciferase is one of the most commonly used transcriptional reporters. It is considered one of the more dynamically responsive reporters - that is, responsive to changes in reporter transcription - as it requires no post-translational modifications and is enzymatically active directly after protein synthesis (Wood, 1998). With no endogenous expression in mammalian cells and without the requirement of external excitation, it offers very little background signal, thus generally providing excellent signal to background for most assays. Previous profiling work to determine the prevalence of compounds that affect FLuc enzymatic activity (PubChem AID 411) identified that ~3% of the MLSMR library (then at ~72K) inhibited FLuc. […] Of the compounds identified in this profile that inhibited FLuc, 151 compounds were selected for further analysis, in an effort to better understand their mode of inhibiting FLuc. The assay described here was to determine the activity of the compounds in an FLuc assay that contained KM concentrations of substrates and 500uM CoASH.
Chain of Luciferin 4-monooxygenase (Photinus pyralis) (P08659 whole entry, looked up): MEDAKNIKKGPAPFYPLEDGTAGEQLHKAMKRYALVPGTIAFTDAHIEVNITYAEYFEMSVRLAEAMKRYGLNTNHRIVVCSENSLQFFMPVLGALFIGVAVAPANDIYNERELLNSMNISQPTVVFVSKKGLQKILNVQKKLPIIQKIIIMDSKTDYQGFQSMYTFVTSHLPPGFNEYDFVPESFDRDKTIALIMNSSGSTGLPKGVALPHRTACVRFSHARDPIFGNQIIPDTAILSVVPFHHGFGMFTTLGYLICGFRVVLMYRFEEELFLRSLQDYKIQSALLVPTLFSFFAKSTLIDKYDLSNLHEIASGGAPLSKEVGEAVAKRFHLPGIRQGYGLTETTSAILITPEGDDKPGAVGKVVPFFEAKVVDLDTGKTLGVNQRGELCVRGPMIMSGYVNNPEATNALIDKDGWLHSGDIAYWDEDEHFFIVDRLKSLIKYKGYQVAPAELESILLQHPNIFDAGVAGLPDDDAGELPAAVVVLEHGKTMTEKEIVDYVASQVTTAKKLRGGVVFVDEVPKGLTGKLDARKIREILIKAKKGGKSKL
NCGC Assay Protocol Summary: Reagents: 50mM Tris acetate, pH 7.5; 10mM Mg acetate; 10uM D-luciferin (Sigma #L9504); 10uM ATP; 0.01% Tween-20; 0.05% BSA; 10nM P. pyralis luciferase (Sigma #L9506); 500 uM CoASH Control compounds used were two known firefly luciferase inhibitors (3-(5-(3-chlorophenyl)-1,2,4-oxadiazol-3-yl)benzoic acid and 5-(2-fluorophenyl)-3-phenyl-1,2,4-oxadiazole), and DMSO. Three microliters containing firefly luciferase substrates in buffer (final concentrations: 50mM Tris acetate, pH 7.5, 10mM Mg acetate, 0.01% Tween-20, 0.05% BSA, 10uM D-luciferin, 10uM ATP, and 500 uM CoASH) are dispensed into each well of a Greiner white, solid-bottom 1536-well format plate using a flying reagent dispenser (FRD). These assay plates were then treated with 23nL of compound or DMSO using a Kalypsys pin tool, which allows for delivery of a 12-point intraplate titration of each compound to the assay plate (quantitative HTS), with a final compound concentrations ranging from approximately ~60uM to 0.3nM. One microliter of firefly luciferase in 500mM Tris-acetate buffer was then delivered by FRD to each well for a final enzyme concentration of 10nM. Luciferase activity was then measured using a ViewLux CCD imager (PerkinElmer), with an average exposure time of 2-30 seconds (2X binning, medium/high gain).
For `CC(=O)Oc1ccc(C(=O)Nc2ccccc2C(=O)Nc2cccc(C(=O)O)c2)cc1`, the Potency was 2590 nM (active). For `Cc1ccc(C(=O)O/N=C(\N)c2ccccn2)c(Cl)c1`, the Potency is 4.6 nM (active). Turning to `CC(C)CC(=O)Nc1cccc(C(=O)Nc2ccccc2C(=O)O)c1`, the Potency was 13000 nM (active). Turning to `CN(C)c1cccc(C(=O)Nc2ccc(-c3nc4ccccc4s3)cc2)c1`, the Potency is 1460 nM (active). On to `Cc1ccc2sc(-c3ccc(NC(=O)c4cc(-n5cnnc5)ccc4Cl)cc3)nc2c1`, for which the Potency was 1630 nM (active). The value for `COc1ccc2nc(NC(=O)Cc3cccs3)sc2c1` was 5800 nM (active). For the molecule `Nc1ccccc1C(=O)Nc1cccc(C(=O)O)c1`, the Potency is 18300 nM (active).

On to `CCOc1ccc(C(=O)Nc2cccc(C(=O)O)c2)cc1Cl`, for which the Potency is 919 nM (active). `COc1cc(OC)cc(-c2nc3ccccc3s2)c1`: the Potency was 3660 nM (active). Turning to `Nc1ccc(-c2nc3ccc(C(=O)O)cc3s2)cc1`, the Potency was 146 nM (active). As for `CCOc1ccc2nc(NC(=O)c3ccoc3C)sc2c1`, the Potency is 183 nM (active). For `O=C(Nc1ccccc1C(=O)O)c1cccc(NC(=O)c2ccccc2Cl)c1`, the Potency is 14600 nM (active). The value for `Cc1ccc(C(=O)Nc2cccc(C(=O)O)c2)cc1S(=O)(=O)N1CCOCC1` was 20600 nM (active). As for `COc1ccc(C(=O)Nc2ccccc2C(=O)N/N=C/c2ccc(O)c(OC)c2)cc1`, the Potency was 3.7 nM (active).

With `O=C(Nc1ccccc1C(=O)O)c1ccc(Cl)c(S(=O)(=O)N2CCOCC2)c1`, the Potency is 5800 nM (active). Regarding `O=C(O)c1cccc(NC(=O)c2cccc(NC(=O)C3CCCO3)c2)c1` (stereo not given), the Potency is 18300 nM (active). The value for `NC(=O)Cc1ccc2sc(-c3ccccc3)nc2c1` was 1630 nM (active); that for `COc1ccc(-c2cccc(C(=O)Nc3cccc(C(=O)O)c3)c2)cc1` was 13000 nM (active); that for `COc1ccc2nc(NC(=O)c3ccco3)sc2c1` was 291 nM (active). As for `Cc1ccc(NS(=O)(=O)c2ccc(Cl)c(C(=O)Nc3cccc(C(=O)O)c3)c2)cc1`, the Potency entry is “inactive”. For `Cc1ccc(S(=O)(=O)N2CCN(C(=O)c3ccccc3-c3nc4ccccc4s3)CC2)c(C)c1`, the Potency entry is “inactive”.

In the case of `O=C(O)c1ccc(NC(=O)c2cccc(NC(=O)c3cccs3)c2)cc1`, the Potency was 5800 nM (active). For the molecule `Nc1ccc2nc(-c3ccc(O)cc3)sc2c1`, the Potency was 146 nM (active). For `CC(C)C(=O)Nc1cccc(C(=O)Nc2ccccc2C(=O)O)c1`, the Potency is 7300 nM (active). With `COc1c(C)cccc1C(=O)Nc1ccc(-c2nc3ccccc3s2)c(Cl)c1`, the Potency result was “inactive”. Regarding `Cc1ccc(C(=O)Nc2ccc(C(=O)O)cc2)cc1S(=O)(=O)Nc1ccccc1`, the Potency result is “inactive”.

Consider `COc1ccc2nc(NC(=O)c3cnccn3)sc2c1`, for which the Potency was 919 nM (active). In the case of `O=C(O)c1cccc(NC(=O)c2ccc(COc3ccc(Cl)cc3)cc2)c1`, the Potency is 18300 nM (active). Consider `COc1ccc2nc(NC(=O)c3ccc([N+](=O)[O-])o3)sc2c1`, for which the Potency is 1160 nM (active).

For `Cc1ccc2sc(-c3ccc(N)cc3)nc2c1`, the Potency is 41.1 nM (active). The value for `Cc1ccc(C(=O)Nc2cccc(C(=O)O)c2)cc1S(=O)(=O)N1CCCCC1` was 3660 nM (active); that for `COc1ccc2nc(NC(=O)c3nc(S(=O)(=O)Cc4ccc(C)cc4)ncc3Cl)sc2c1` was 2060 nM (active); that for `Cc1ccc(C(=O)Nc2cccc(C(=O)O)c2)cc1` was 3660 nM (active). As to `COc1ccc2nc(NC(=O)CCc3ccc(OC)c(OC)c3)sc2c1`, the Potency entry was “inactive”. On to `Nc1ccc(C(=O)Nc2ccccc2C(=O)O)cc1`, for which the Potency is 3260 nM (active).

Take `COc1ccc2nc(NC(=O)c3ccc(NS(=O)(=O)c4cccs4)cc3)sc2c1`: the Potency was 2590 nM (active). With `O=C(Nc1ccccc1-c1nc2ccccc2s1)c1cccnc1`, the Potency entry was “inactive”. As for `CN=c1scc(-c2ccccc2F)n1/N=C/c1ccc[nH]1`, the Potency is 16.3 nM (active). Take `COc1ccccc1C(=O)Nc1ccc(C(=O)Nc2ccccc2C(=O)O)cc1`: the Potency is 20600 nM (active). As for `CN(C)S(=O)(=O)c1ccc(C(=O)Nc2ccccc2C(=O)O)cc1`, the Potency is 9190 nM (active).

The values are drawn from PubChem BioAssay AID602358 (National Center for Advancing Translational Sciences (NCATS), 2012).
